Several values for one entry are separate records, joined by “and”; a condition that tells them apart may be missing. Equal values may be shown once. Inconclusive results are not listed. Where a structure was tested more than once in an assay, its records may differ in their call. Activity calls are given as the source filed them. Rule for the calls, unless noted: active = hit-call score of the fitted dose curve at least 0.9, where 1 is the maximum; inactive = score below 0.9.
Tests used:
[1] = CCTE_Shafer_MEA_dev_firing_rate_mean: CCTE's Neural Network Formation Assay for Mean Firing Rate, Shafer Lab (AID 2284031);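 note: curve fitted for loss of firing so AC50 reflects decreased mean firing rate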
In short: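 Extracellular spike frequency, AUC over DIV 5–12 recordings, in rat cortical neuron MEA cultures dosed from plating; loss direction vs DMSO.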

[2] = CCTE_Shafer_MEA_dev_per_burst_spike_percent: CCTE's Neural Network Formation Assay for Percent of Spikes in a Burst, Shafer Lab (AID 2284032);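 note: fitted as a decrease in burst spike percentage below DMSO baseline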
In short: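 Value is trapezoidal AUC over recordings on days 5, 7, 9 and 12 of the well-mean fraction of spikes falling in single-electrode bursts; rat cortical cultures exposed continuously from plating, treatment renewed DIV 5 and 9, fitted downward against DMSO.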

[3] = CCTE_Shafer_MEA_dev_active_electrodes_number: CCTE's Neural Network Formation Assay for Number of Active Electrodes, Shafer Lab (AID 2284040; active = hit-call score of the fitted dose curve at least 0.9, where 1 is the maximum;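 note: potency for loss of active electrodes versus DMSO so lower counts are hits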)
In short: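 Developing rat cortical networks on MEAs, exposed DIV 0–12. Value is the AUC of active-electrode counts (≥5 spikes/min) from days 5, 7, 9, 12, relative to DMSO.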

[4] = CCTE_Shafer_MEA_dev_burst_rate: CCTE's Neural Network Formation Assay for Burst Rate, Shafer Lab (AID 2284042);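 note: potency for loss of burst rate below DMSO control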
In short: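 Cells plated, treated day 0; recorded DIV 5, 7, 9, 12; fed and re-treated DIV 5, 9. Endpoint: bursts per recording time, active-electrode well mean, trapezoidal AUC, fitted in decreasing direction against DMSO baseline.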

[5] = CCTE_Shafer_MEA_dev_burst_duration_mean: CCTE's Neural Network Formation Assay for Mean Burst Duration, Shafer Lab (AID 2284045)
In short: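 Network-formation assay in primary rat cortical neurons; treatment spans twelve days of development. Mean burst duration per well is integrated by trapezoidal AUC and fitted in the loss-of-signal direction against DMSO baseline.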

[6] = CCTE_Shafer_MEA_dev_interburst_interval_mean: CCTE's Neural Network Formation Assay for Mean Interburst Interval, Shafer Lab (AID 2284046);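 note: well-mean interburst interval of bursting electrodes as AUC over four recording days; curve fitted for decrease in interburst interval relative to DMSO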
In short: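 Developing rat cortical networks on 48-well MEAs receive compound from the day of plating. Burst intervals from each active electrode are averaged per well, and AUC over the recording days is fitted in the negative direction against DMSO.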

[7] = CCTE_Shafer_MEA_dev_inter_network_spike_interval_mean: CCTE's Neural Network Formation Assay for Mean Inter-network Spike Interval, Shafer Lab (AID 2284047)
In short: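 Rat cortical cultures, 1.5 x 10^5 cells/well on 48-well MEA plates; continuous exposure days 0–12, medium and compound refreshed DIV 5, 9. Mean time between consecutive network-spike peaks; AUC across DIV 5/7/9/12; DMSO baseline, negative fitting direction.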

[8] = CCTE_Shafer_MEA_dev_network_spike_number: CCTE's Neural Network Formation Assay for Number of Network Spikes, Shafer Lab (AID 2284048);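 note: synchronized bursts across electrodes counted on days 5 7 9 12 and integrated as AUC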;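 for AC50: fit as a loss of signal meaning fewer network spikes than DMSO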
In short: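 Extracellular recordings from 16-electrode wells track network formation in rat cortical cultures under continuous treatment from plating. The endpoint is network spike number, expressed as AUC across DIV 5–12 relative to DMSO vehicle.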

[9] = CCTE_Shafer_MEA_dev_network_spike_peak: CCTE's Neural Network Formation Assay for Mean Number of Electrodes in Network Spike, Shafer Lab (AID 2284049);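 note: fitted for loss of signal meaning fewer electrodes in network spikes than DMSO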
In short: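 Continuous 12-day exposure of rat cortical cultures, starting at plating, on MEA plates. Endpoint: electrodes participating in network-spike peaks, AUC across DIV 5–12, DMSO as negative control.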

[10] = CCTE_Shafer_MEA_dev_spike_duration_mean: CCTE's Neural Network Formation Assay for Mean Spike Duration, Shafer Lab (AID 2284051);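 note: mean network spike duration pooled as area under curve over DIV 5 to 12 recordings; potency for a decrease in mean network spike duration versus DMSO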
In short: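 Readout is the average length of network spikes, clustered firing across electrodes, summed over DIV 5, 7, 9 and 12 as area under the curve. Neurons from rat cortex developed networks on MEA plates under continuous 12-day exposure.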

[11] = CCTE_Shafer_MEA_dev_network_spike_duration_std: CCTE's Neural Network Formation Assay for Standard Deviation of Network Spike Duration, Shafer Lab (AID 2284052);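 note: area under curve of spike duration SD across recording days 5 to 12; hits are decreases in network spike duration SD versus DMSO vehicle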
In short: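 Read-out is the trapezoidal area-under-the-curve across recordings made on days 5, 7, 9 and 12, fitted in the negative direction against DMSO baseline. Neurons were primary rat cortical cells treated from day 0, with treatment renewed at each feed.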

[12] = CCTE_Shafer_MEA_dev_per_network_spike_spike_number_mean: CCTE's Neural Network Formation Assay for Mean Number of Spikes in a Network Spike, Shafer Lab (AID 2284053);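 note: fitted as decrease in spikes per network spike relative to DMSO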
In short: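 Continuous twelve-day exposure of developing rat cortical networks grown over 16 microelectrodes per well; spontaneous firing is captured at four time points, and the per-network-spike spike number is integrated over development by trapezoidal AUC.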

[13] = CCTE_Shafer_MEA_dev_LDH: CCTE's Lactate Dehydrogenase Assay for Cytotoxicity in the Neural Network Formation Assay, Shafer Lab (AID 2284068; active = hit-call score of the fitted dose curve at least 0.9, where 1 is the maximum;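 note: exposure for twelve days from plating with re-dosing on DIV 5 and 9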)
In short: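 Cytotoxicity companion to network-formation recordings: rat cortical neurons received compound over 12 days of development, re-dosed at DIV 5 and 9 feeds. Viability was inferred from LDH enzyme activity relative to DMSO.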

[14] = CCTE_Shafer_MEA_dev_correlation_coefficient_mean: CCTE's Neural Network Formation Assay for Mean Correlation Coefficient, Shafer Lab (AID 2284093);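 note: well mean pairwise spike train correlation integrated as AUC over recording days 5 to 12; potency fitted for loss of correlation relative to DMSO vehicle wells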
In short: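 Read-out: well-mean correlation coefficient of spike trains between electrode pairs, collapsed over four recording days as trapezoidal area-under-the-curve. Developing rat cortical neuron networks grown on MEAs received test chemical continuously from plating.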

[15] = IUF_NPC1b_proliferation_BrdU_72hr: Leibniz Research Institute for Environmental Medicine (IUF) 72-hour Neural Progenitor Cell Bromodeoxyuridine (BrdU) Proliferation Assay (NPC1b) (AID 2284207)
In short: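 Neural progenitor spheres of human fetal origin are treated for three days; BrdU added for the last 16 h is quantified by luminescence ELISA, with DMSO as baseline and EGF/FGF omission as positive control.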

[16] = IUF_NPC1a_proliferation_area_72hr: Leibniz Research Institute for Environmental Medicine (IUF) 72-hour Neural Progenitor Cell Proliferation Area Assay (NPC1a) (AID 2284208)
In short: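 Spheres of 0.3 mm are plated singly in growth-factor medium and exposed from day 0. After three days at 37C and 5% CO2, sphere area is measured by phase contrast imaging, with activity referenced to DMSO.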

[17] = IUF_NPC1_viability_72hr: Viability Assessment at 72 hours in the Leibniz Research Institute for Environmental Medicine (IUF) Neural Progenitor Cell Proliferation Assay (NPC1) (AID 2284209)
In short: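 Three-day continuous exposure of human neural progenitor spheres under EGF/FGF-driven proliferation; cell viability scored by alamar blue signal versus DMSO.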

[18] = CCTE_Mundy_HCI_Cortical_Synap_Neur_Matur_NeuriteSpotCountPerNeuriteLength: CCTE's Synaptogenesis and Neurite Maturation Assay in rat cortical cells for Neurite Spot Count per Neurite Length, Mundy Lab (AID 2284210)
In short: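 Neurite-associated synapse density (synaptophysin puncta per unit neurite length) is measured by fluorescence high-content imaging in rat cortical cultures treated from DIV 7 and fixed at DIV 12, with DMSO as negative control.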

[19] = CCTE_Mundy_HCI_Cortical_Synap_Neur_Matur_NeuriteLength: CCTE's Synaptogenesis and Neurite Maturation Assay in rat cortical cells for Neurite Length, Mundy Lab (AID 2284214)
In short: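 DMSO-normalised neurite length, from high-content imaging of anti-MAP2-stained rat cortical cells fixed at DIV 12. Glia were suppressed with AraC (DIV 5) before chemical exposure from DIV 7.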

[20] = CCTE_Mundy_HCI_Cortical_Synap_Neur_Matur_NeuriteSpotCountPerNeuron: CCTE's Synaptogenesis and Neurite Maturation Assay in rat cortical cells for Neurite Spot Count per Neuron Count, Mundy Lab (AID 2284215)
In short: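 Rat cortical primary cultures; AraC DIV 5 to arrest glia; dosing + media change DIV 7; fixed DIV 12. Anti-MAP2/anti-synaptophysin, Hoechst nuclei; HCI puncta count per neuron, positive fitting direction vs DMSO.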

[21] = CCTE_Mundy_HCI_Cortical_Synap_Neur_Matur_SynapseCount: CCTE's Synaptogenesis and Neurite Maturation Assay in rat cortical cells for Synapse Count, Mundy Lab (AID 2284218)
In short: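 Endpoint: synapses/neuron by HCI (synaptophysin puncta on MAP2-labelled neurites, Hoechst nuclei). Rat primary cortical cells, AraC DIV 5, dosed DIV 7, fixed DIV 12; DMSO negative control.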

[22] = CCTE_Mundy_HCI_Cortical_Synap_Neur_Matur_CellBodySpotCount: CCTE's Synaptogenesis and Neurite Maturation Assay in rat cortical cells for Cell Body Spot Count, Mundy Lab (AID 2284223)
In short: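 Rat cortical neurons; AraC @ DIV 5; dose + media change DIV 7; fix DIV 12; anti-MAP2/anti-synaptophysin IF, Hoechst; HCI count of soma synaptophysin puncta/neuron; DMSO = negative control.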

[23] = CCTE_Mundy_HCI_Cortical_NOG_NeuronCount: CCTE's Neurite Outgrowth Assay in rat cortical cells for Neuron Count, Mundy Lab (AID 2284236; active = hit-call score of the fitted dose curve at least 0.9, where 1 is the maximum;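 note: neurons counted by imaging betaIII-tubulin and Hoechst stained cortical cells; cells exposed to compound for about 48 hours before fixation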)
In short: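 Read-out: neuron number by high-content imaging of betaIII-tubulin (Alexa Fluor-488) and Hoechst-labelled rat primary cortical cells.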

[24] = CCTE_Mundy_HCI_Cortical_Synap_Neur_Matur_NeuronCount: CCTE's Synaptogenesis and Neurite Maturation Assay in rat cortical cells for Neuron Count, Mundy Lab (AID 2284242; active = hit-call score of the fitted dose curve at least 0.9, where 1 is the maximum)
In short: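 Measured at DIV 12: fluorescently labelled neurons (Hoechst nuclei, MAP2) in rat primary cortical cultures, counted by high-content imaging. AraC suppressed glia from DIV 5; DMSO served as negative control.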

[25] = IUF_NPC2c_oligodendrocyte_migration_120hr: Leibniz Research Institute for Environmental Medicine (IUF) 120-hour Neural Progenitor Cell Migration Assay for Oligodendrocyte Migration (NPC2c) (AID 2284297)
In short: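 Read-out is the mean distance of O4-positive oligodendrocytes from the sphere core edge at 120 h, normalized to radial glia migration and fitted in the gain direction against DMSO. Spheres of primary human neural progenitors differentiated on laminin under continuous compound exposure.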

[26] = IUF_NPC2a_radial_glia_migration_120hr: Leibniz Research Institute for Environmental Medicine (IUF) 120-hour Neural Progenitor Cell Migration Assay for Radial Glia Migration (NPC2a) (AID 2284298)
In short: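 Readout: distance in um from sphere core edge to migration-area edge, derived from Hoechst nuclei density with a threshold-defined polynomial boundary. Spheres: hNPC, GW 16-19, 0.3 mm, on PDL/laminin; exposure 5 days; DMSO is baseline.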

[27] = IUF_NPC2a_radial_glia_migration_72hr: Leibniz Research Institute for Environmental Medicine (IUF) 72-hour Neural Progenitor Cell Migration Assay for Radial Glia Migration (NPC2a) (AID 2284299)
In short: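 Spheres of human primary neural progenitors migrate on poly-D-lysine/laminin under compound exposure at 37C, 5% CO2. The 72 h radial glia migration distance comes from brightfield images, measured manually.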

[28] = IUF_NPC2b_neuronal_migration_120hr: Leibniz Research Institute for Environmental Medicine (IUF) 120-hour Neural Progenitor Cell Migration Assay for Neuron Migration (NPC2b) (AID 2284300)
In short: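 Read-out is mean distance from sphere edge to each TUBB3-positive neuron at 120 h, expressed relative to radial glia migration distance and to DMSO baseline. Single 0.3 mm human NPC spheres differentiated on laminin under continuous compound exposure.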

[29] = IUF_NPC3_neuronal_differentiation_120hr: Leibniz Research Institute for Environmental Medicine (IUF) 120-hour Neuronal Differentiation Assay (NPC3) (AID 2284301)
In short: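 Neuronal differentiation of primary human neural progenitors measured by high-content imaging: percent TUBB3+ of Hoechst+ nuclei within migrated area at 120 h, seven-point serial dilution plus solvent control, gain or loss relative to DMSO.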

With `CN(C)CCCn1cc(C2=C(c3c[nH]c4ccccc34)C(=O)NC2=O)c2ccccc21` the AC50 [1] was 1.97 µM (active) [middle of 4 runs], the AC50 [2] was 4.52 µM (active) and 2.95 µM (active) and 5 µM (active) and the AC50 [3] was 4.2 µM (active) [middle of 4 runs]. The AC50 [4] was 1.61 µM (active) [middle of 4 runs], the outcome [5] was “inactive” and the outcome [6] was “inactive”. For the same compound, the outcome [7] was “inactive”, the AC50 [8] was 264 nM (active) and 467 nM (active) and 1.58 µM (active) and the outcome [8] was “inactive”. For the same compound, the AC50 [9] was 3.8 µM (active) and 3.08 µM (active) and 5 µM (active), the AC50 [10] was 6.41 µM (active) and 5 µM (active) and 3.28 µM (active) and the outcome [11] was “inactive”. The AC50 [12] was 1.61 µM (active) and 2.57 µM (active) and 5 µM (active), the AC50 [13] was 7.97 µM (active) and the AC50 [14] was 3.16 µM (active) [middle of 4 runs]. The AC50 [15] was 263 nM (active), the AC50 [16] was 11.6 µM (active) and the outcome [17] was “inactive”. For the same compound, the outcome [18] was “inactive”, the outcome [19] was “inactive” and the outcome [20] was “inactive”. The outcome [21] was “inactive”, the outcome [22] was “inactive” and the outcome [23] was “inactive”. The outcome [24] was “inactive”, the AC50 [25] was 18.6 µM (active) and the AC50 [26] was 5.37 µM (active). For the same compound, the AC50 [27] was 11.3 µM (active), the AC50 [28] was 16.3 µM (active) and the AC50 [29] was 16.2 µM (active).
